# Measurements reported in PubChem BioAssay.
# Several values for one entry are separate records, joined by “and”; a condition that tells them apart may be missing. Equal entries are not always repeated. Activity calls are given as the source filed them. Cut-off read from the data, not from the text of the source, unless noted: active = inhibition above about 80%; inactive = the rest.
# Key:
# [1] = biological target: NAD(+) hydrolase SARM1 (Homo sapiens) (UniProt Q6SZW1); assay: blocking NAD cleavage by SARM1 SAM-TIR – cell lysate, NAD-Glo luminescence (AID 1508614;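 active = compound whose remaining NAD level is above about 45 nM, limit read from the data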;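 note: higher remaining NAD means stronger inhibition of SARM1 NADase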); conditions: SAM-TIR HEK293T lysate NADase, at 1 µM, stronger effect = higher value
# NAD(+) hydrolase SARM1 (Homo sapiens), sequence (Q6SZW1 whole entry, looked up, the tested form may be a part): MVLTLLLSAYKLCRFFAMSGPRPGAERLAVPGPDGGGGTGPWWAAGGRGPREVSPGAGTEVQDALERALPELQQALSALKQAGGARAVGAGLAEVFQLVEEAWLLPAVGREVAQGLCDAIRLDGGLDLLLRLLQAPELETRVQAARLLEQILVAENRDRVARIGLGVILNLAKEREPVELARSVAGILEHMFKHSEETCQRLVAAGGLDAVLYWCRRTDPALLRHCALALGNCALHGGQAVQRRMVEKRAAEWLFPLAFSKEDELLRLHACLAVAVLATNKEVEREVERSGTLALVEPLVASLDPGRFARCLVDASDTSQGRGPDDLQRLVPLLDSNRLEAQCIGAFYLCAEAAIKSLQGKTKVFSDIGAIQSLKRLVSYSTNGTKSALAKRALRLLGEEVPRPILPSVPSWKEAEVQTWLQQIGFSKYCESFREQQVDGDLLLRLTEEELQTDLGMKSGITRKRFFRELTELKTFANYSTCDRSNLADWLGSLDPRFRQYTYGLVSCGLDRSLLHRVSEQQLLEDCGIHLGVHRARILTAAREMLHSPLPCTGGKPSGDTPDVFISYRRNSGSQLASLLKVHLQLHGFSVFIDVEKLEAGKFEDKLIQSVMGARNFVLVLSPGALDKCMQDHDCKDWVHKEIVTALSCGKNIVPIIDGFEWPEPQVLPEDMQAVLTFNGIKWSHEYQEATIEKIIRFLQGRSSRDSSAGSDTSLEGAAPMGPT
# [2] = biological target: Mitogen-activated protein kinase 7 (Homo sapiens) (UniProt Q13164); assay: Gal4-ERK5 driven luciferase induction – cell-based, HTS, primary screen (AID 1508626;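 active = luciferase signal above three times the same-plate solvent-only control wells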;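 note: luciferase driven by Gal4-ERK5 fusion binding five Gal4 sites before minimal TATA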); conditions: HeLa Gal4-ERK5 transactivation, 18 h, at 5 µM, stronger effect = higher value
# Mitogen-activated protein kinase 7 (Homo sapiens), sequence (Q13164 whole entry, looked up, the tested form may be a part): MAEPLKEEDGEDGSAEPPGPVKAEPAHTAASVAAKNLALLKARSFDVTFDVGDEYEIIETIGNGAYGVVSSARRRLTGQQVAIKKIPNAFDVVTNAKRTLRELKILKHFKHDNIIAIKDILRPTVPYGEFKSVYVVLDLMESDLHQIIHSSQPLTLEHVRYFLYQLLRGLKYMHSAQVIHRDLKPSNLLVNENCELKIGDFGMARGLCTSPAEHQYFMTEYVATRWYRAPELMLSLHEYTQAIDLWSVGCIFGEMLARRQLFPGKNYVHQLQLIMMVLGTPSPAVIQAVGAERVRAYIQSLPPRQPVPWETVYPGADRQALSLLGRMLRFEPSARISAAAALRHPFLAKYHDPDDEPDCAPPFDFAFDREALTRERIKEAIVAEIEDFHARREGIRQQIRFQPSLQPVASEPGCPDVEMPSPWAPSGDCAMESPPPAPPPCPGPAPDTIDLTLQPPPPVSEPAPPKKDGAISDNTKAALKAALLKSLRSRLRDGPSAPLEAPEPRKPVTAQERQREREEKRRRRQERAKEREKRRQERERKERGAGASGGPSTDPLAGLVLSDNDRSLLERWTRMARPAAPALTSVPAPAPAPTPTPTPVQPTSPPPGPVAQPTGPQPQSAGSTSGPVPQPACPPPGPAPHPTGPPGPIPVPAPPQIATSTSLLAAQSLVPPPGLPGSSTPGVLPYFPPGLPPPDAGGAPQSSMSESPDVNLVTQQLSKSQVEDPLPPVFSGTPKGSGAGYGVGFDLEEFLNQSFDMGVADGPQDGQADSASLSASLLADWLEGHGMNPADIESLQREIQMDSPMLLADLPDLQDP
# [3] = galactose survival enhancers in mitochondrial complex I cybrids – cell-based, galactose medium, ATP luminescence, primary screen (AID 1645843;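 active = z-score of at least 1.8 in each of two replicates, scored against plate mean and spread of sample wells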;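 note: positive z means more ATP and so rescue of galactose-driven cybrid death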); conditions: complex I mutant cybrid cells, 72 h, stronger effect = higher value
# [4] = growth inhibition, single agent or in combination, cell-based, chromothripsis tumors, cisplatin or BGB combos (AID 1671449); conditions: LFS_MB_P medulloblastoma cells;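 note: cells exposed for 96 hours; 0% = vehicle DMSO and 100% = killing by high DMSO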
# [5] = growth inhibition, single agent and combos, cell-based, chromothripsis tumors, cisplatin or BGB combos (AID 1671450); conditions: HDN33 neuroblastoma cells, stronger effect = higher value;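 note: cells exposed to compound for four days; 0% = vehicle DMSO and 100% = cell killing by high DMSO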
# [6] = growth inhibition, single agents and combos, ICB984, cell-based, cisplatin or BGB combos, synergistic combos for chromothripsis tumors (AID 1671451; call rule not given here;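 note: cells exposed for 96 hours before readout; 0% = vehicle DMSO and 100% = killing by high DMSO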); conditions: ICB984 medulloblastoma cells, drug combinations, stronger effect = higher value
# [7] = growth inhibition, single agents and combos, LFS_MB_1R, cell-based, cisplatin or BGB combos, synergistic combos for chromothripsis tumors (AID 1671452); conditions: LFS_MB_1R medulloblastoma cells, stronger effect = higher value;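 note: cells exposed for 96 hours before readout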
# [8] = growth inhibition, single agents and combos, HTB85, cell-based, BGB or cisplatin IC20 combos, synergistic combos for chromothripsis tumors (AID 1671453); conditions: HTB85 osteosarcoma cells, drug combinations, stronger effect = higher value;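 note: cells exposed for 96 hours before readout; 0% = vehicle DMSO and 100% = high DMSO killing control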
# [9] = growth inhibition, single agents and combos, CRL2098, cell-based, BGB or cisplatin IC20 combos, synergistic combos for chromothripsis tumors (AID 1671454); conditions: CRL2098 osteosarcoma cells, drug combinations, stronger effect = higher value;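 note: cells exposed for 96 h before readout; 0% = vehicle DMSO and 100% = killing by high DMSO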
# [10] = growth inhibition, single agents and combos, HD-MB03, cell-based, BGB or cisplatin IC20 combos, synergistic combos for chromothripsis tumors (AID 1671455; in the data active = inhibition above about 83%;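 note: 0% = vehicle DMSO and 100% = high DMSO as cytotoxic control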); conditions: HD-MB03 medulloblastoma cells, stronger effect = higher value
# [11] = growth inhibition, single agents and combos, UWB1.289, cell-based, BGB or cisplatin combos, synergistic combos for chromothripsis tumors (AID 1671456); conditions: UWB1.289 ovarian carcinoma cells, stronger effect = higher value;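 note: cells exposed to compound for four days; 0% = vehicle DMSO and 100% = killing by high DMSO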
# [12] = growth inhibition, single agents and combos, LFS_MB_2R, cell-based, cisplatin combos, synergistic combos for chromothripsis tumors (AID 1671457); conditions: LFS_MB_2R medulloblastoma cells, stronger effect = higher value;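 note: cells exposed to compound for four days before readout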
# [13] = growth inhibition, MDA-MB-436, cell-based, BGB or cisplatin combos, synergistic combos for chromothripsis tumors (AID 1671458; call rule not given here;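 note: cells exposed for 96 hours; 0% = vehicle DMSO and 100% = killing by high DMSO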); conditions: MDA-MB-436 breast carcinoma growth inhibition, drug combinations, stronger effect = higher value
# [14] = UWB1.289_BRCA1 ovarian cancer growth, cell-based, BGB or cisplatin combinations (AID 1671459); conditions: UWB1.289 BRCA1 ovarian carcinoma, drug combinations, stronger effect = higher value
# [15] = drug combination toxicity in non-malignant astrocytes – cell-based, BGB or cisplatin IC20 combos, cytotoxicity control for chromothriptic childhood tumor combination screen (AID 1671460); conditions: Human astrocytes, viability inhibition, drug combinations, at 0.5 µM, stronger effect = higher value;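 note: cells exposed to compounds for 96 hours before viability readout; 0% = vehicle and 100% = killing control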
# [16] = BT084 cell growth, single and combined drugs, ICGC_MB145, cisplatin and BGB IC40 combos (AID 1671461); conditions: BT084 medulloblastoma cells, drug combinations, stronger effect = higher value;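 note: cells exposed to drugs for 96 hours; 0% = vehicle DMSO and 100% = high DMSO full killing control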
# [17] = RCMB18 cell growth, single agent and combined, cisplatin and BGB IC40 combos (AID 1671462); conditions: RCMB18 medulloblastoma cells, stronger effect = higher value;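 note: cells exposed to compound for four days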
# [18] = CRL1545 cell growth, single agent and combined, cisplatin and BGB IC20 combos (AID 1671464); conditions: CRL1545 osteosarcoma cells, stronger effect = higher value;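 note: cells exposed to compound for 96 hours before readout; 0% = vehicle DMSO and 100% = high DMSO killing control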
# F380Y = assay: BK channel mutant inhibitors and activators – cell-based, U2OS BacMam, thallium flux, beta subunits, selectivity assay, profiling panel (AID 1259406;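 active = thallium flux through the channel raised or lowered by more than 3 SD from vehicle-only wells, actives on both sides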;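 note: initial slope of Thallos dye fluorescence rise after thallium is added; log ratio against the mean of 0.3% DMSO vehicle wells on the same plate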); conditions: U2OS BacMam BK variants, at 30 µM
# F380Y/beta1 = assay: as above; conditions: U2OS BacMam BK variants, at 30 µM
# [19] = measured here: combination with BGB IC40, at 0.05 µM
# [20] = measured here: with BGB IC20 combination, at 0.5 µM
# [21] = measured here: with cisplatin IC20 combination, at 0.5 µM
# [22] = measured here: combination with cisplatin, at 0.5 µM
# [23] = measured here: combination with cisplatin, at 5 µM
compound,measurement,setting,value
CC(N)C12CC3CC(CC(C3)C1)C2 (stereo not drawn),remaining NAD,[1],10 nM (inactive)
same,luciferase signal,[2],48 AU (inactive)
same,z-score,[3],1.03 (inactive) and -0.17 (inactive) and -0.24 (inactive)
same,inhibition,"[4]; at 0.5 µM, stronger effect = higher value",6% (inactive)
same,inhibition,"[4]; measured here: combination with BGB IC20, at 0.005 µM",-16.1%
same,inhibition,"[4]; measured here: combination with BGB IC40, at 0.005 µM",-38.1%
same,inhibition,[4]; [19],-30.6%
same,inhibition,"[4]; measured here: combination with cisplatin, at 0.5 µM, stronger effect = higher value",9.24%
same,inhibition,"[4]; measured here: combination with cisplatin, at 5 µM, stronger effect = higher value",-22.9%
same,inhibition,"[5]; BGB combo, at 5 µM",-28.3%
same,inhibition,[5]; at 0.5 µM,-32.5% (inactive)
same,inhibition,"[5]; cisplatin combo, at 5 µM",-20.2%
same,inhibition,[5]; [20],-33.5%
same,inhibition,[5]; [21],-23.6%
same,inhibition,"[5]; single agent, at 5 µM",-36.9%
same,inhibition,"[6]; BGB IC20 combo, at 0.005 µM",-4.5%
same,inhibition,"[6]; BGB IC40 combo, at 0.005 µM",-19.4%
same,inhibition,"[6]; BGB IC40 combo, at 0.05 µM",-14.2%
same,inhibition,[6]; at 0.5 µM,-43.5% (inactive)
same,inhibition,"[6]; cisplatin combo, at 0.05 µM",-17.4%
same,inhibition,"[6]; cisplatin combo, at 0.5 µM",-54.1%
same,inhibition,"[6]; cisplatin combo, at 5 µM",-42.4%
same,inhibition,"[6]; measured here: 5 uM single agent, at 5 µM",12.3%
same,inhibition,[7]; at 0.5 µM,-32.9% (inactive)
same,inhibition,[7]; [19],-22.2%
same,inhibition,[7]; [22],-47.8%
same,inhibition,[7]; [23],-25.5%
same,inhibition,[8]; at 0.5 µM,-15.6% (inactive)
same,inhibition,"[8]; measured here: with BGB IC20, at 0.5 µM",-39.8%
same,inhibition,"[8]; measured here: with BGB IC20, at 5 µM",-20.6%
same,inhibition,"[8]; measured here: with cisplatin IC20, at 0.5 µM",-6.13%
same,inhibition,"[8]; measured here: with cisplatin IC20, at 5 µM",-66.2%
same,inhibition,"[8]; single agent, at 5 µM",-17.9%
same,inhibition,[9]; at 0.5 µM,-53.4% (inactive)
same,inhibition,"[9]; measured here: combination with BGB at IC20, at 0.5 µM",-8.22%
same,inhibition,"[9]; measured here: combination with cisplatin at IC20, at 0.5 µM",-77.6%
same,inhibition,[10]; at 0.5 µM,-18.7% (inactive)
same,inhibition,"[10]; measured here: combo with BGB at IC20, at 0.5 µM",-21.4%
same,inhibition,"[10]; measured here: combo with cisplatin at IC20, at 0.5 µM",-22.1%
same,inhibition,[11]; at 0.5 µM,-6.71% (inactive)
same,inhibition,"[11]; measured here: inhibition with BGB combination, at 0.05 µM",-27.7%
same,inhibition,"[11]; measured here: inhibition with cisplatin combination, at 0.05 µM",-16.3%
same,inhibition,[12]; at 0.5 µM,-18.8% (inactive)
same,inhibition,[12]; [22],-16.8%
same,inhibition,[12]; [23],-59.2%
same,inhibition,[13]; at 0.5 µM,-35.4% (inactive)
same,inhibition,"[13]; measured here: BGB combination, at 0.5 µM",-21.6%
same,inhibition,"[13]; measured here: BGB combination, at 5 µM",-29.1%
same,inhibition,"[13]; measured here: cisplatin combination, at 0.5 µM",-60.5%
same,inhibition,"[13]; measured here: cisplatin combination, at 5 µM",-34.4%
same,inhibition,"[14]; BGB combination, concentration series, at 5 µM",-31.1%
same,inhibition,[14]; at 0.5 µM,-16.9% (inactive)
same,inhibition,"[14]; cisplatin combination, concentration series, at 5 µM",2.74%
same,inhibition,[15],-10.5% (inactive)
same,inhibition,[15]; measured here: combo with BGB IC20,-8.28%
same,inhibition,[15]; measured here: combo with cisplatin IC20,-5.35%
same,inhibition,[16]; at 0.5 µM,-35.2% (inactive)
same,inhibition,"[16]; cisplatin combination, at 0.5 µM",-18.2%
same,inhibition,"[16]; cisplatin combination, at 5 µM",-3.55%
same,inhibition,"[16]; measured here: BGB IC40 combination 0.05 uM, at 0.05 µM",9.42%
same,inhibition,"[16]; single agent, at 5 µM",-34.6%
same,inhibition,[17]; at 0.5 µM,-21.2% (inactive)
same,inhibition,"[17]; cisplatin combo, at 5 µM",-32.4%
same,inhibition,"[17]; measured here: BGB IC40 combination, at 0.05 µM",-22.9%
same,inhibition,[17]; [22],-18.2%
same,inhibition,"[17]; single agent, at 5 µM",-26.9%
same,inhibition,[18]; at 0.5 µM,-36.2% (inactive)
same,inhibition,[18]; [20],-19.2%
same,inhibition,[18]; [21],-48%
same,inhibition,"[18]; single agent, at 0.05 µM",-83.2%
same,inhibition,"[18]; single agent, at 5 µM",0.3%
same,log fold change Tl+ flux,F380Y,0.00103 (inactive)
same,log fold change Tl+ flux,F380Y/beta1,0.0203 (inactive)
